Source: PubChem BioAssay (several laboratories)
tim23-1 inh: growth inhibitors of tim23-1 mutant yeast. S. cerevisiae tim23-1 growth, BacTiter-Glo luminescence, 24 h. inhibition, % at 20 µM. actives 1.3% (n = 330,000). AID 463212;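 active = growth inhibition of the mutant yeast at or above 50%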;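 note: temperature-sensitive mutant grown at 25 °C; plate controls were DMSO-treated mutant yeast for no effect and medium wells lacking yeast for full effect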
TIM10 inh: growth inhibitors of TIM10 yeast strain; inhibition, % at 10 µM; AID 463195; S. cerevisiae TIM10 strain growth, BacTiter-Glo luminescence, 24 h; actives 1.4% (n = 330,000);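 active = inhibition of 40% or more at the single tested concentration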;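 note: wild-type TIM10 isogenic control strain grown at permissive 25 °C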
V-ATPase pH: yeast V-ATPase proton transport regulation by pHLuorin; S. cerevisiae, pHLuorin cytosolic pH fluorescence; response, % at 10 µM; actives 0.37% (n = 350,000); in the data active = response mostly above about 7.3%, no sharp cut-off; inactive = mostly below about 5.4%; note: actives read high
PfHsp90 yeast 2: growth inhibition of yeast expressing Plasmodium Hsp90; S. cerevisiae expressing PfHsp90, BacTiter-Glo ATP, 48 h; yeast lacking PDR1 and PDR3 efflux regulators; inhibition, % at 9.4 µM; actives 0.32% (n = 310,000); AID 504621;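 active = every replicate shows inhibition above about 80%, whatever the replicate mean, limit read from the data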;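 note: 0% = DMSO neutral controls and 100% = 20 µM radicicol positive controls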
tim10-1 inh: growth inhibitors of tim10-1 mutant yeast. S. cerevisiae tim10-1 ts strain growth, BacTiter-Glo, 24 h. inhibition, % at 20 µM. actives 2.2% (n = 330,000);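 active = inhibition of at least 40%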;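 note: mutant grown at 25 °C; 0% = DMSO wells with yeast and 100% = wells holding no yeast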
tim10-1 conf: tim10-1 yeast growth inhibition, confirmed | shares compounds with tim10-1 inh | S. cerevisiae tim10-1 ts strain growth, BacTiter-Glo, 24 h | inhibition, % at 20 µM | actives 56% (n = 7,400) | AID 463213;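 active = inhibition of yeast growth at or above a set limit in either of two repeat tests at 20 µM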;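 note: tim10-1 mutant grown at permissive 25 °C to find synthetic lethal compounds; 0% = DMSO yeast wells and 100% = medium wells without yeast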
Starred values were filed as active, the others as inactive; nt = not tested or not shown. Sampled rows, rich in hits. Any-hit rate of the full collection: about 3.7%.

SMILES	tim23-1 inh	TIM10 inh	V-ATPase pH	PfHsp90 yeast 2	tim10-1 inh	tim10-1 conf
O=C(Nc1ccc(F)cc1)c1cc(S(=O)(=O)N2CCCCC2)ccc1F	17	8	-2	-6	42*	9
CCOc1ccc(Nc2nc(NCC3CCCO3)c3ccccc3n2)cc1 (stereo unspecified)	-41	11	0	-23	-5	nt
CC(C)c1ccc(/C=C2\C(=O)N(CCN3CCOCC3)C(=S)N2C)cc1	43	33	-5	7	45*	40*
CCc1ccc(NC(=O)Cn2nnc(C(=O)NCc3ccco3)c2N)cc1	0	-11	-2	28	-7	nt
CC(=O)c1ccc(NC(=O)/C(C#N)=C/c2ccncc2)cc1	13	6	3	-4	6	nt
O=C(Nc1ncnc2sc3c(c12)CCCCC3)c1ccc(F)cc1	23	26	0	nt	45*	32*
O=S(=O)(N1CCCCC1)N1CCN(CC(O)COc2ccc3cc(Br)ccc3c2)CC1 (stereo unspecified)	19	36	4	nt	45*	26
CNc1sc(C(=O)c2cccs2)c(N)c1-c1nc2ccccc2s1	45	31	-2	-35	48*	48*
CCOc1ccc(N=C2SC(C(=O)Nc3ccccc3C#N)C(N)=C2C(=O)Nc2ccc(Cl)cc2)cc1 (stereo unspecified)	16	0	-5	-24	11	nt
CC(=O)/C(N=Nc1cccc(C(F)(F)F)c1)=C(\C)O	9	-10	-1	-5	9	nt
Cc1ccc(-n2nc3c(=O)n(CCCC(=O)NCCc4ccccc4C)nc(C)c3c2C)cc1	10	8	-1	-11	16	nt
CCCCCCC(=O)N(O)C1CC(=O)N(c2ccc(Br)cc2)C1=O (stereo unspecified)	33	32	-2	119*	42*	28
O=C(Nc1ccc(Cl)cc1)c1ccc2ncsc2c1	-3	9	6	-26	3	nt
CN(Cc1ccccc1)c1ncnc2ccc(Br)cc12	44	31	-2	-6	42*	11
O=C(CSc1nc2nc3c(cc2c(=O)n1-c1ccccc1)CCCC3)Nc1cccc2ccccc12	12	1	-2	7	43*	9
CCc1cc2cc(C)cc(C)c2nc1Cl	7	6	2	-5	-3	nt
COc1cccc(-c2nn3c(-c4cccc(C)c4)nnc3s2)c1	28	19	-3	-6	44*	25
CC(=O)c1ccccc1NC(=O)COC(=O)Cc1cccc(C(F)(F)F)c1	15	-24	1	4	14	nt
CCCCN1CC(COCc2ccccc2)Oc2cccc(Oc3cc(C)c(C)c(C)c3)c2S1(=O)=O (stereo unspecified)	nt	nt	3	-15	nt	nt
COc1ccc(CC(=O)OCC(=O)Nc2ncc(Cl)c(C)c2Cl)cc1	40	8	0	nt	43*	30*
CCNc1c(NC(=O)C2CCC(C)CC2)c(=O)oc2ccccc12 (stereo unspecified)	-2	-17	3	11	1	nt
CC(Oc1ccccc1)C(=O)N=C1SC2CS(=O)(=O)CC2N1c1cccc(F)c1 (stereo unspecified)	-12	-7	4	-1	6	nt
CC1=C/C(=C(\c2cc(C)c(O)c(Br)c2)c2ccccc2S(=O)(=O)O)C=C(Br)C1=O	46	33	3	68	46*	44*
COCCOC(=O)C1=C(C)NC(=S)NC1/C=C/c1ccccc1 (stereo unspecified)	12	7	15	10	16	nt
CCOC(=O)C1(CCOc2ccccc2)CCN(Cc2nccn2CC)CC1	13	18	2	3	28	nt
SMILES	tim23-1 inh	TIM10 inh	V-ATPase pH	PfHsp90 yeast 2	tim10-1 inh	tim10-1 conf
Brc1ccc(Oc2nnnn2-c2ccccc2)cc1	48	10	2	-12	44*	35*
N#Cc1cccc(-n2c(-c3ccccc3)nnc2-c2ccccc2)c1C#N	42	20	0	-5	46*	35*
COc1ccc(C(CNC(=O)c2cc(C)oc2C)N2CCOCC2)cc1 (stereo unspecified)	17	2	1	27	45*	-1
COc1c(/C=C2\SC(=Nc3ccccc3Cl)NC2=O)cccc1[N+](=O)[O-]	47	24	-2	-11	44*	45*
Cc1cc(N2CCN(c3ccccc3Cl)CC2)n2cc(-c3ccccc3)nc2n1	46	38	1	6	42*	49*
O=C1NC[C@@H](c2ccccc2)OC(=O)[C@@H](Cc2ccc(F)cc2)CC/C=C/C[C@H]1CC(=O)N(CCO)Cc1ccccc1	16	10	2	9	8	nt
Cc1cc(C)n(CC(C)(O)c2ccccc2)n1 (stereo unspecified)	-5	-2	-2	11	-6	nt
Cc1ccc(OCC(=O)O/N=C(\N)Cc2cccs2)cc1C	38	23	-5	-28	44*	29
Cc1c(C(=O)NC2CC2)oc2ccc(S(=O)(=O)N3CCCCCC3)cc12	46	27	4	nt	49*	38*
COCC(=O)N/N=C\c1cccc(OC)c1OC/C=C/c1ccccc1	37	13	2	-34	23	nt
CCCCc1ccc(NS(=O)(=O)c2cccs2)cc1	41	33	1	nt	41*	17
NC(=O)N/N=C\c1cc(Br)ccc1O	3	-6	-1	-7	3	nt
N/C(=N\OC(=O)CCCOc1ccccc1)c1cccc([N+](=O)[O-])c1	32	26	5	32	55*	46*
O=C1C2C3CCCC3=C3CCCC3C2C(=O)N1c1ccc(Cl)cc1 (stereo unspecified)	39	16	-1	10	42*	31*
CN1CCN(C(=O)C[C@@H]2C[C@H]3c4cc(NC(=O)c5cccnc5)ccc4O[C@H]3[C@H](CO)O2)CC1	nt	nt	1	nt	nt	nt
O=c1ccn(Cc2ccccc2)c(SCc2ccccc2)n1	nt	nt	2	-13	nt	nt
CCOc1ccc(-c2n[nH]c(C)c2Oc2ccc(OC)cc2)c(O)c1	41	34	2	-7	44*	47*
COC(=O)c1c(Cc2ccccc2Cl)c[nH]c1C	28	10	-1	-8	41*	16
O=C(c1ccc(Cn2cc(Br)cn2)cc1)N1CCN(c2ccccc2)CC1	44	32	-3	nt	52*	44*
Cc1ccsc1/C=N/NC(=O)CO	5	5	4	-16	0	nt
COc1ccc(-c2cn(-c3ccc(OC)cc3)c3[n+]2-c2ccccc2CC3)cc1	25	23	1	-7	53*	40*
COc1ccc(OC)c(/C=C2\SC(N3CCCC(C)C3)=NC2=O)c1 (stereo unspecified)	41	11	0	-16	43*	28
CCCCCCC(=O)OCC(=O)c1ccc2c(c1)NC(=O)CO2	30	3	4	-8	40*	28
COc1cccc(CNC(=O)c2cc3c(C)nc4ccccc4c3o2)c1	12	-27	-3	4	9	nt
CCOc1cc(-c2c(C#N)c(N)nc3c2CCc2ccccc2-3)ccc1O	25	17	2	-42	14	nt
